Anthrax LF prot = Bacillus anthracis LF protease inhibitors, primary screen, biochemical, multiplex microsphere, MLPCN library | AID 588501, 2011 | multiplex microsphere protease cleavage assay | inhibition, % at 10 µM | hit rate 0.12% among 360,000
BoNT-A LC inh2 = BoNT/A light chain protease inhibitors, primary screen, biochemical, flow cytometry, MLPCN library | Botulinum neurotoxin type A light chain protease (Clostridium botulinum A str. ATCC 3502) | inhibition, % at 10 µM | hit rate 0.17% among 360,000 | multiplex microsphere protease substrate cleavage | AID 588499, 2011
BoNT F protease = BoNT/F light chain protease inhibitors, primary screen, biochemical, flow cytometry, MLPCN library; Botulinum neurotoxin type F light chain protease (Clostridium botulinum); Multiplex microsphere protease cleavage assay; inhibition, % at 10 µM; hit rate 0.22% among 360,000; AID 588497, 2011; in the data active means inhibition above about 35%, passing the limit was not always enough; inconclusive means no clear call, values can overlap the other calls
Bead autofluor = flagged as autofluorescent in microsphere protease counterscreen | fluorescence intensity (test concentration not listed) | hit rate 3.1% among 360,000 | compound autofluorescence counterscreen, microsphere flow cytometry; hits give high values; in the data active means fluorescence intensity above about 16000; inconclusive means no clear call, values can overlap the other calls
Vc quorum ag = inducers of Vibrio cholerae quorum light production without autoinducers, primary screen, BH1578 luxS cqsA deficient, single point | V. cholerae BH1578 lux reporter, luminescence, 6 h | activation, % at 18.7 µM | hit rate 0.16% among 350,000; in the data active means activation mostly above about 9.7%, no sharp cut-off; inconclusive means no clear call, values can overlap the other calls; inactive means mostly below about 3.7%
A number is an active result; . = inactive; ? = inconclusive; / = no result given. Compounds with a hit are over-represented: about 3.5% of the library has one in this group of screens. Unless noted, no stated cut-off is given here; in the data, active means inhibition above about 30%; inconclusive means no clear call, values can overlap the other calls; inactive means below that.

SMILES	Anthrax LF prot	BoNT-A LC inh2	BoNT F protease	Bead autofluor	Vc quorum ag
Cc1ccc(Cn2ccc(NC(=O)c3cc(-c4ccccc4)on3)n2)cc1	.	?	.	.	.
CC1(C)N=C(c2ccc(Cl)cc2Cl)C(=O)N1	.	.	.	22553	.
CCc1ccc(NC(=O)COC(=O)CCc2nc3cc(S(=O)(=O)N(CC)CC)ccc3n2C)cc1	.	.	.	.	.
CC(NC(=O)c1ccc(Cl)s1)C1CCCO1 (stereo unspecified)	.	.	.	24646	.
C#CC1CCCCC1NC(=O)Nc1cnccc1C(F)(F)F (stereo unspecified)	.	.	.	.	.
Cc1ccc(/C=c2\sc3nc(-c4cccs4)nn3c2=O)o1	.	.	.	20038	.
COc1ccc(CC(=O)n2nc(-c3ccc(Cl)cc3)nc2NCc2ccco2)cc1	.	?	.	24639	.
COc1ccc(N2CCN(CC(=O)N3CCC(C)CC3)CC2)cc1	.	.	.	17583	.
CCOC(=O)c1sc2nc(C)nc(SC(C)C(=O)NC3CC3)c2c1C (stereo unspecified)	.	.	.	.	.
COc1ccc(C2NC(=O)NC3=C2C(=O)CCC3)cc1 (stereo unspecified)	.	.	?	.	.
CC(=O)c1ccc(NC(=S)N2CCN(S(=O)(=O)c3ccc(F)cc3)CC2)cc1	.	.	.	.	.
COCCNC(=O)C1(C)CCCN(C(=O)c2cc(OC)c(OC)c(OC)c2)C1 (stereo unspecified)	.	.	.	.	.
CC1CCN(C(=O)CSc2nnc(-c3cccnc3)n2C2CCCCC2)CC1	.	?	.	17010	.
CCOn1c(-n2nc(C)cc2C)nc2ccccc2c1=O	.	.	.	20487	.
CCN1/C(=C/c2ccc3cc(C)ccc3[n+]2CC)Sc2ccccc21	.	78	.	.	.
CCOc1ccc(CCNC(=O)CCCN2C(=O)c3ccccc3C2=O)cc1OCC	.	?	.	21585	.
COc1ccc(CCNC(=S)NC(=O)c2cccc(Cl)c2)cc1OC	?	.	.	.	.
COc1ccc(-c2nnc3sc(-c4cccs4)nn23)cc1OC	.	.	.	.	.
COCCCNC(CC(=O)Nc1cc(C)cc(C)c1)C(=O)O (stereo unspecified)	.	.	.	.	.
CCN(CC(=O)Nc1c(F)cccc1F)C(=O)COc1cccc2c1OC(C)(C)C2	.	.	.	?	.
COc1ccc2nc(C)cc(N3CCOCC3)c2c1	.	.	.	19626	.
CC(C)(C)NC(=O)C12CCC(C)(c3nc4ccccc4nc31)C2(C)C (stereo unspecified)	.	.	.	22617	.
CCOc1nc(NCCc2ccc(OC)c(OC)c2)nc(NC(C)(C)CO)n1	.	.	.	16988	.
Cc1cc2oc3c(c(=O)c2cc1C)C(c1cccc(Br)c1)N(Cc1ccco1)C3=O (stereo unspecified)	.	.	.	.	.
c1ccc(Oc2cnc3ccccc3n2)cc1	.	.	.	23310	.
SMILES	Anthrax LF prot	BoNT-A LC inh2	BoNT F protease	Bead autofluor	Vc quorum ag
Cc1cccc(Cn2c(CN3CCN(Cc4ccccc4)CC3)nc3c2c(=O)[nH]c(=O)n3C)c1	.	.	.	.	.
CCc1ccc(C(=O)COC(=O)c2ccc(-c3nnc(-c4ccccc4)o3)cc2)cc1	.	.	.	24076	.
O=C(O)c1cc(-c2ccccc2)nc(-c2ccccc2)c1	.	.	.	.	.
COc1cccc(N2C(=O)CC(N3CCC(C(N)=O)(N4CCCCC4)CC3)C2=O)c1 (stereo unspecified)	.	.	.	26152	.
Cn1c(SCC(N)=O)nnc1-c1cnccn1	.	.	.	.	.
CCOC(=O)N1CCN(S(=O)(=O)c2ccc(OC)c(OC)c2)CC1	.	.	.	25529	.
C=CCC[C@@H](Cc1ccc(F)cc1)C(=O)OC[C@@H](Cc1ccccc1)NC(=O)[C@@H](CC=C)CC(=O)N[C@@H](CO)Cc1ccccc1	.	.	.	.	.
Cc1nn(C(=O)c2cccnc2)c(C)c1C	.	.	.	20525	.
CCc1c(C2(O)CCCCC2)[nH]c2ccc(C(F)(F)F)cc12	.	.	.	.	.
CN1CCN(c2cc(C(F)(F)F)nc(-c3ccccn3)n2)CC1	.	.	.	.	.
Cn1c(SCc2ccc([N+](=O)[O-])cc2)nnc1-c1cccnc1	.	.	.	.	.
Clc1ccc(-c2nnsc2SCc2ccccc2)cc1	.	.	.	22947	.
COc1ccc(-n2c(CNc3ccc(C)cc3)nnc2SCC(=O)Nc2nc(-c3ccccc3)cs2)cc1	.	?	.	24302	.
O=C(CSc1ncnc2nc[nH]c12)c1ccc2ccccc2c1	.	.	.	.	.
CCOC(=O)C(Sc1nnc2c3ccccc3n(CC)c2n1)C(=O)OCC	.	.	.	16233	.
O=C(NCCc1ccccc1)c1noc2c1CCCCC2	.	.	.	19823	.
O=C(NCc1ccccc1)c1cccc(NC(=O)C2CCCC2)c1	.	.	.	.	.
Cc1ccc(CC(CC(=O)O)C(=O)NCC23CC4CC(CC(C4)C2)C3)cc1 (stereo unspecified)	.	.	.	.	.
CCOCCCNC(=O)c1cc(=O)n(Cc2cccc(C)c2)c2ccccc12	.	.	.	.	.
CCOc1ccc(C2=Nn3cnnc3SC2)cc1	.	.	.	22944	.
CCCCc1ccc(CC(=O)Nc2cc(S(=O)(=O)N3CCOCC3)ccc2O)cc1	.	.	.	.	.
Cc1cc(C)c(C#N)c(SCc2ccc(C(=O)O)cc2)n1	32	.	?	.	.
Cc1cc(Nc2ccc(F)cc2)nc(N)n1	.	.	.	23182	.
Cn1c(C(C(=O)NCC2CCCO2)N(C(=O)Cn2nnc3ccccc32)C2CCCCC2)nc2ccccc21 (stereo unspecified)	.	.	.	21506	.
Cc1ccc(-n2c(N)c(C(N)=O)sc2=S)c(C)c1	.	.	.	18506	.
SMILES	Anthrax LF prot	BoNT-A LC inh2	BoNT F protease	Bead autofluor	Vc quorum ag
CCc1nnc(NC(=O)CN2C(=O)/C(=C/c3cc(OC)c(OC)c(OC)c3)SC2=S)s1	.	.	.	.	.
COc1ccc(NC(=S)N2CCC(NC(=O)C3CCCCC3)CC2)cc1	.	.	.	.	.
O=S1(=O)CC2(N3CCOCC3)CCCCC21 (stereo unspecified)	.	.	.	19624	.
Cc1ccc(NC(=O)CCn2c(=S)oc3ccccc32)cc1F	.	.	.	.	.
Cc1ccccc1C(=O)/C=C1/SCC(=O)N1C	.	.	.	.	.
CC(C)C(=O)Nc1ccc(Cc2ccc(NC(=O)C(C)C)c(O)c2)cc1O	.	.	.	16658	.
Cc1cc(NC(=O)c2c([N+](=O)[O-])cnn2C)no1	.	.	.	20559	.
CCOc1ccccc1NCc1cc(=O)oc2cc(C)ccc12	.	.	.	.	.
O=C(NCc1ccccc1)N1CCn2c(nc3ccccc32)C1	.	.	.	19281	.
COc1ccc(C2=Nn3c(nnc3C3CCCCC3)SC2)cc1OC	.	.	.	24718	.
C[C@H](CO)N1C[C@H](C)[C@@H](CN(C)C(=O)Nc2cccc(F)c2)Oc2ncc(Br)cc2C1=O	.	.	.	.	.
Cc1ccc(SCC(=O)NCCN2C(=O)CSC2=O)cc1C	.	.	.	23097	.
CC(C)C(=O)Nc1ccnc(-c2cccnc2)n1	.	.	.	22732	.
O=C(COC(=O)c1cc(S(=O)(=O)N2CCCCC2)ccc1Cl)NC1CCCCC1	.	.	.	.	.

Screening data: PubChem, several laboratories
